Unmarked numbers belong to inactive results. Results filed as inconclusive are left out. Entries that show only a call come without a potency. Active and inactive are the calls of the source. Unless noted, calls come from the whole dose curve.
Experiments:
[1] = biological target: Thyrotropin receptor (Homo sapiens) (UniProt P16473); assay: qHTS assay to identify small molecule agonists of the thyroid stimulating hormone receptor (TSHR) signaling pathway (AID 1224843); note: nearly all actives have a fitted effect of over 45% in size; note: potency is the fitted concentration of half-maximal effect
Sequence of Thyrotropin receptor (Homo sapiens) (P16473 whole entry, looked up): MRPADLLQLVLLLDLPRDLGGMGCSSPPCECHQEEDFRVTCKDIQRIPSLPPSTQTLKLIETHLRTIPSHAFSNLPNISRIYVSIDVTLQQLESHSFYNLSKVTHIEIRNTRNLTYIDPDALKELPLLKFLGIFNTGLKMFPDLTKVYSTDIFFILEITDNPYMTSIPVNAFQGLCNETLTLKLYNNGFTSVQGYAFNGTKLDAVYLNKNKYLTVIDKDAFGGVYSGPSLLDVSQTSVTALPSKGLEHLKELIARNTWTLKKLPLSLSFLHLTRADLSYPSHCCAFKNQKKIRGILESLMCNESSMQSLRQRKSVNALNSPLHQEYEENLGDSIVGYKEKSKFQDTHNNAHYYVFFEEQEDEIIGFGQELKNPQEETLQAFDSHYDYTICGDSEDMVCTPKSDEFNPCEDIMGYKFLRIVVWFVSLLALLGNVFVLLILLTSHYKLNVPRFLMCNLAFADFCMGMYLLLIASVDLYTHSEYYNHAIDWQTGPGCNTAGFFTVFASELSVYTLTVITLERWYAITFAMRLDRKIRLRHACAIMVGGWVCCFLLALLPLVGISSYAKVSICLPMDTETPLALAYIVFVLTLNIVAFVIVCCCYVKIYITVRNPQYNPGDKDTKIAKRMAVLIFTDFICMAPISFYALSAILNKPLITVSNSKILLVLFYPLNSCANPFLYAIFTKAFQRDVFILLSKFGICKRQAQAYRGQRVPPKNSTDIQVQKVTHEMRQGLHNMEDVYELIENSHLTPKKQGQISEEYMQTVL
How it was run: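 Compounds are titrated over 15 concentrations, in triplicate, onto TSHR-HEK293 cells seeded at 800/well. Plates sit 30 min at room temperature before cAMP-d2 and anti-cAMP cryptate are added; signal is read after a further hour.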

[2] = qHTS assay to identify small molecule agonists of the hypoxia (HIF-1) signaling pathway - cell viability counter screen (AID 1224844); note: nearly all actives have a fitted effect of over 50% in size; note: potency is the fitted concentration of half-maximal effect
How it was run: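 CellTiter-Glo luminescence read-out, 30 min RT, taken in the same wells as the beta-lactamase HRE reporter assay; HRE-bla ME-180 cells, 0.5% dialyzed FBS, 17 hr compound treatment at 37C, 5% CO2.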

[3] = qHTS assay to identify small molecule agonists of the hypoxia (HIF-1) signaling pathway (AID 1224846; active = well fitted activation curve with a large enough effect in the signal ratio in the repeat runs, not every such curve was filed as active; the % refers to the signal ratio)
How it was run: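 Beta-lactamase FRET read-out (CCF4-AM substrate) from ME-180 cells carrying an HRE-driven bla reporter, after 17 hrs compound exposure at 37C/5% CO2. Cells were seeded at 2,000 per well in 0.5% dialyzed FBS medium and preincubated 5 hrs.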

[4] = qHTS assay to identify small molecule agonists of H2AX - cell viability counter screen (AID 1224847); note: nearly all actives have a fitted effect of over 30% in size; note: potency is the fitted concentration of half-maximal effect
How it was run: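 Wild-type CHO-K1 cells (10% FBS medium) were plated overnight at 37C, exposed to compounds at 15 concentrations for 3 hr at 37C (0.76% DMSO final), and viability was read as CellTiter-Glo luminescence after 30 min at room temperature.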

[5] = qHTS RealTime-Glo MT Cell Viability Assay in HepG2 cells - 24 hour (AID 1224867; active = well fitted curve in the direction sought with a large enough effect in the repeat runs; an effect the other way counts as inactive or inconclusive; note: nearly all actives have a fitted effect of over 50% in size; note: potency is the fitted concentration of half-maximal effect)
How it was run: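 Real-time, nonlytic viability: 600 HepG2 cells/well mixed with NanoLuc enzyme plus prosubstrate; 5 h settle, compound (DMSO) added by pintool; luminescence monitored over 40 h at 37 C.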

[6] = qHTS RealTime-Glo MT Cell Viability Assay in HEK293 cells - 32 hour (AID 1224868; active = well fitted curve in the direction sought with a large enough effect in the repeat runs; an effect the other way counts as inactive or inconclusive; note: nearly all actives have a fitted effect of over 50% in size; note: potency is the fitted concentration of half-maximal effect)
How it was run: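 Cells + reagent dispensed (600 cells/well, HEK293) → 5 h at 37 C/5% CO2 → 23 nL compound in DMSO pinned → 40 h at 37 C → luminescence read at 0, 8, 16, 24, 32, 40 h.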

[7] = A CellTox Green Cytotoxicity Assay to monitor cytotoxicity in HEK293 cells - 0 hour (AID 1224869; active = well fitted curve in the direction sought with a large enough effect in the repeat runs; an effect the other way counts as inactive or inconclusive; note: nearly all actives have a fitted effect of over 50% in size)
How it was run: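 Read-out: fluorescence of a cell-impermeant cyanine dye staining DNA of dead cells, proportional to cytotoxicity. HEK293, 600 cells/well with reagent, compound (23 nL DMSO) added after 5 h; reads at 0, 8, 16, 24, 32, 40 h.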

[8] = qHTS assay to identify small molecule antagonists of the estrogen related receptor (ERR) signaling pathway from Tox21 library (AID 1224848; active = well fitted curve in the direction sought with a large enough effect in the repeat runs; an effect the other way counts as inactive or inconclusive; note: nearly all actives have a fitted effect of over 50% in size; note: potency is the fitted concentration of half-maximal effect)
How it was run: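 First, 2,000 ERR cells per well were plated and held 6 h at 37 C/5% CO2. Next, compounds in DMSO were pinned in and left 18 h at 37 C. Finally, ONE-Glo was added and luminescence read after 30 min at room temperature.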

[9] = qHTS assay to identify small molecule agonists of the estrogen related receptor (ERR) signaling pathway from Tox21 library (AID 1224849); details: ERR reporter cell line, ONE-Glo luciferase, 18 h; at 92.4 µM (top of the series) unless noted; note: nearly all actives have a fitted effect of over 15% in size
How it was run: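 Luminescence readout (ONE-Glo, 30 min RT) after 18 h compound exposure at 37 C of NTP-supplied ERR reporter cells; cells were plated 6 h before compound addition by pin tool.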

[10] = qHTS assay to identify small molecule agonists of H2AX (AID 1224845; active = well fitted activation curve with a large enough effect in the signal ratio in the repeat runs, not every such curve was filed as active; the % refers to the signal ratio)
How it was run: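 Wild-type CHO-K1 cells plated overnight, then exposed 3 hr at 37C to compounds at 15 concentrations (0.76% DMSO). Lysed, then HTRF anti-pH2AX(S139)-cryptate/anti-H2AX-d2 detection after 24 hr at room temperature; emissions 665 and 620 nm.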

SMILES	Potency [1]	Potency [2]	outcome [3]	Potency [4]	Potency [5]	Potency [6]	Potency [7]	Potency [8]	activity change, positive = activation [9]	Potency [10]
CCCCCC=CCC=CCCCCCCCC(=O)OCC	inactive	inactive	inactive	inactive	inactive	inactive	inactive			
CO[Si](C)(OC)OC	inactive	inactive	inactive	inactive	inactive	inactive	inactive			
Cc1ccc(S)cc1	inactive	inactive	inactive	inactive	inactive	inactive	inactive			
CCOCCn1c(C2CCN(CCc3ccc(C(C)(C)C(=O)O)cc3)CC2)nc2ccccc21	inactive	inactive	inactive	inactive	inactive	inactive	inactive			
CC(=O)OCC(=O)[C@@]12OC(C)(C)O[C@@H]1C[C@H]1[C@@H]3C[C@H](F)C4=CC(=O)C=C[C@]4(C)[C@@]3(F)[C@@H](O)C[C@@]12C	inactive	inactive	inactive	inactive	inactive		inactive			
Nc1ccc(Cl)cc1[N+](=O)[O-]	inactive	inactive	inactive		inactive	inactive	inactive	inactive	-0.746%	
CCOC(=O)N1CCC(n2c(=O)[nH]c3cc(Cl)ccc32)CC1	inactive	inactive	inactive		inactive		inactive			
C=CC(C)(C)CC(=O)OC	inactive	12.3 µM (active)	inactive	inactive	inactive	1.38 µM (active)	inactive			
O=S(=O)(c1ccccc1)c1ccc(Cl)cc1	inactive	inactive	inactive	inactive	inactive	inactive	inactive		-31.4%	
COC(=O)[C@@H]1CC2=CC(=O)CC[C@]2(C)[C@@]23O[C@@H]2C[C@@]2(C)[C@@H](CC[C@@]24CCC(=O)O4)[C@H]13	inactive	inactive	inactive	inactive	inactive	inactive	inactive			
Cc1cc(S(=O)(=O)O)ccc1N=Nc1c(O)ccc2ccccc12	inactive	inactive	inactive		inactive	inactive	inactive	inactive	-1.94%	
CN(C)CCOC1=Cc2ccccc2Sc2ccc(Cl)cc21	inactive		inactive	inactive		inactive			-11.9% [at 42.5 µM]	inactive
CCCOC(=O)c1ccc(C(=O)OCCC)nc1	inactive	inactive	inactive	inactive	inactive	inactive	inactive			
O=C(N[C@@H](c1ccccc1)[C@@H]1CCCCN1)c1cccc(C(F)(F)F)c1Cl	inactive	inactive	inactive		43.6 µM (active)	24.5 µM (active)	inactive	30.6 µM (active)	-38.1%	
CC(N)CN (centres undefined)	inactive	inactive	inactive	inactive	inactive	inactive	inactive			
COc1cc2c(N3CCN(C(=O)Nc4ccc(OC(C)C)cc4)CC3)ncnc2cc1OCCCN1CCCCC1	inactive		inactive	inactive	inactive	9.52 µM (active)	inactive		-32.4% [at 42.5 µM]	inactive
OCCSc1ccccc1	inactive	21.9 µM (active)		inactive	inactive	inactive	inactive			
Cc1oncc1C(=O)Nc1ccc(C(F)(F)F)cc1	inactive	inactive		inactive	inactive	inactive	inactive			
CCCCCCCCCCCC[N+](C)(C)CC(=O)[O-]	inactive	inactive	inactive		inactive	inactive				
CC1CC(=O)NN=C1c1ccc(NCC(C)(C)NCC(O)COc2cc(Cl)ccc2C#N)cc1 (centres undefined)	1.19 µM (active)		inactive	inactive	inactive		inactive		-15% [at 42.5 µM]	inactive
CCCCCCOC(=O)CCCCCCCC(=O)OCCCCCC	inactive	inactive	inactive	inactive	inactive	inactive	inactive			
C(=C\c1ccccc1)/CN1CCN(C(c2ccccc2)c2ccccc2)CC1	inactive	inactive			inactive		inactive			
Cc1c(C(=O)NN2CCCCC2)nn(-c2ccc(Cl)cc2Cl)c1-c1ccc(Cl)cc1	inactive	21.3 µM (active)		inactive	inactive		inactive			
O=c1[nH]c2ccc(S(=O)CCN3CCC(Cc4ccc(F)cc4)CC3)cc2o1 (centres undefined)	inactive	inactive	inactive		inactive		inactive		-29.7%	
ON(Cc1ccccc1)Cc1ccccc1	inactive	inactive	inactive	inactive	inactive	inactive	inactive			
CCCCCCCCCCCC(=O)[O][Sn]([CH2]CCC)([CH2]CCC)[O]C(=O)CCCCCCCCCCC	inactive	inactive		inactive	19 µM (active)	7.56 µM (active)		inactive	-11.3% [at 42.5 µM]	

SMILES	Potency [1]	Potency [2]	outcome [3]	Potency [4]	Potency [5]	Potency [6]	Potency [7]	Potency [8]	activity change, positive = activation [9]	Potency [10]
CNC(=S)NC	inactive	11 µM (active)		inactive	inactive	inactive	inactive			
CC(=O)N(c1onc(C)c1C)S(=O)(=O)c1ccc(N)cc1	inactive	inactive	inactive	inactive	inactive	inactive	inactive			
Cc1ccccc1N1C(=O)c2cc(S(N)(=O)=O)c(Cl)cc2NC1C (centres undefined)	inactive	inactive		inactive	inactive	inactive	inactive			
O=C(CCCN1CCN(c2ccc(F)cc2)CC1)NC1c2ccccc2CSc2ccccc21 (centres undefined)	inactive	inactive	inactive			19 µM (active)	inactive			
Cc1nccn1-c1ccc(Sc2cccc(C3(C(N)=O)CCOCC3)c2)cc1	inactive	inactive	inactive			1.38 µM (active)		1.37 µM (active)	-58%	
O=C1OCCN1/N=C/c1ccc([N+](=O)[O-])o1	inactive	inactive	inactive	inactive	inactive	inactive				
O=C(CCCCCCCCC#CI)Oc1ccccc1	inactive	inactive	inactive	inactive	6.01 µM (active)		inactive			
C=CC(=O)NCOCC(C)C	inactive	inactive	inactive	inactive	inactive	inactive				
O=C(CS)OCCOC(=O)CS	inactive		inactive	inactive	inactive	inactive			-27.9%	inactive
Cc1cc(OI)c(C(C)C)cc1-c1cc(C(C)C)c(OI)cc1C	inactive	inactive	inactive	inactive	inactive	inactive	inactive			
Cn1c(=O)c2c(ncn2CC(=O)O)n(C)c1=O	inactive	inactive	inactive	inactive	inactive	inactive	inactive			
OCC1CC=CCC1 (centres undefined)	inactive	inactive	inactive	inactive	inactive	inactive	inactive			
CC(C)c1nnc2ccc(-c3ocnc3-c3cc(F)ccc3F)cn12	inactive	inactive	inactive		inactive	21.9 µM (active)	inactive		-31.4%	
Nc1nccs1		inactive	inactive	inactive	inactive	inactive	inactive			inactive
CC(C)CCCC(=O)O		inactive	inactive	inactive	inactive	inactive	inactive	inactive	0.997%	inactive
Cc1ccc(Nc2nccc(N(C)c3ccc4c(C)n(C)nc4c3)n2)cc1S(N)(=O)=O		inactive	inactive	inactive	inactive	1.2 µM (active)	inactive	11.9 µM (active)	-54.4% [at 42.5 µM]	inactive
CNCCCC1c2ccccc2C=Cc2ccccc21	inactive			inactive	21.3 µM (active)		inactive		-23.5% [at 42.5 µM]	inactive
CCCc1c(OCCCOc2ccc(OCC(=O)O)cc2)ccc(C(C)=O)c1O	inactive			101 µM (active)	inactive	inactive	inactive	inactive	-8.13%	
CC(Cl)C(Cl)Cl (centres undefined)	inactive		inactive	inactive	inactive	inactive				inactive
COC(=O)Nc1nc2ccc(C(=O)c3cccs3)cc2[nH]1	inactive		inactive	inactive	inactive	0.169 µM (active)	inactive	inactive	-4.13% [at 42.5 µM]	
CCOc1cc(N)c(Cl)cc1C(=O)NCC1CN(Cc2ccc(F)cc2)CCO1 (centres undefined)	inactive		inactive	inactive		16.9 µM (active)	inactive			inactive
CCOC(=O)c1ccccc1C	inactive			inactive	inactive	inactive	inactive			inactive
COc1ccc(C(=O)c2cccc(O)c2)c(OC)c1		inactive	inactive	inactive	inactive	inactive	inactive			inactive
O=C(O)c1c(O)c(-c2ccccc2)nc2ccccc12	inactive		inactive	inactive	inactive	inactive	inactive			
CCCCC(CC)C(=O)OCCOCCOCCOCCOC(=O)C(CC)CCCC (centres undefined)		inactive	inactive	inactive	inactive		inactive	30.6 µM (active)	-33%	inactive
CC(C)CCCCCOC(=O)CCCCC(=O)OCCCCCC(C)C		inactive	inactive	inactive	inactive	inactive		inactive	-6.86%	inactive

From PubChem BioAssay (Tox21)
